Values joined by “and” are separate entries in the source; they are usually repeats but may differ in a detail not shown here. Identical values can stand only once. Inconclusive results are not listed. Some compounds were tested as several samples or in several runs, with calls that do not always agree. Active and inactive are the calls of the source. Unless noted, calls follow the shape of the dose curve; as a rule, active = well fitted curve in the direction sought with a large enough effect in the repeat runs; inconclusive = weak or mixed curves; inactive = no such curve, though single readings can be large; an effect the other way counts as inactive or inconclusive.
Tests used:
[1] = qHTS assay to identify aromatase inhibitors - cell viability counter screen (AID 743084);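 also: cells stimulated with testosterone during compound exposure; nearly all actives have a fitted effect of over 55% in size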; also: potency is read from the fitted curve at half-maximal effect
[2] = target: Aryl hydrocarbon receptor (Homo sapiens) (UniProt P35869); experiment: qHTS assay to identify small molecule that activate the aryl hydrocarbon receptor (AhR) signaling pathway (AID 743085); also: nearly all actives have a fitted effect of over 15% in size; also: potency is read from the fitted curve at half-maximal effect;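 as to activation: HG2L7.5c1 human HepG2 liver cells with stably integrated DRE-driven firefly reporter; series mostly up to about 70 µM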
Aryl hydrocarbon receptor (Homo sapiens), sequence (P35869 whole entry, looked up): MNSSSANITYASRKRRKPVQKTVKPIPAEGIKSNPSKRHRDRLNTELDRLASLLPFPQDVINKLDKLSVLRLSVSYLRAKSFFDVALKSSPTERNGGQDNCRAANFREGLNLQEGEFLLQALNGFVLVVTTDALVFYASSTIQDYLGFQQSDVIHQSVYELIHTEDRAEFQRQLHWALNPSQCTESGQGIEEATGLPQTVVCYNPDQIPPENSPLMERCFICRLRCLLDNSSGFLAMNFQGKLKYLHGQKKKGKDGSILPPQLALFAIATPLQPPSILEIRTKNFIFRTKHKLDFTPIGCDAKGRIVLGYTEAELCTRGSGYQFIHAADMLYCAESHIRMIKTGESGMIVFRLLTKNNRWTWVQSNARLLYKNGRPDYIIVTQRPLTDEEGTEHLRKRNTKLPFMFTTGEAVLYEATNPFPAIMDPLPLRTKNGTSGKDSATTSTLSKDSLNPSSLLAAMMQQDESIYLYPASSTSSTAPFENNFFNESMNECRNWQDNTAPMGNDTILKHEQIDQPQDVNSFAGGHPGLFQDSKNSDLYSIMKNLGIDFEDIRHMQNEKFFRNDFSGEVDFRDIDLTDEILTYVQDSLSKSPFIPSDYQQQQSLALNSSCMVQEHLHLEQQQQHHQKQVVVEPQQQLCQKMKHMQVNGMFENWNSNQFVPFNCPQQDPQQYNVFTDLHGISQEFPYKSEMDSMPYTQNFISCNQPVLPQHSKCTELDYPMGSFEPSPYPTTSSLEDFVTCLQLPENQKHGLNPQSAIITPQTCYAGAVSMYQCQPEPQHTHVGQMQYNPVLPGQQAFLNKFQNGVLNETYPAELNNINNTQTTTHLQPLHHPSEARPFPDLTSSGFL
Summary of the method: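 HepG2 cells stably carrying a 20-DRE firefly luciferase reporter (HG2L7.5c1) treated with compound for 24 hr at 37C. Luciferase read by ONE-Glo luminescence, with CellTiter-Fluor viability read first.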

[3] = qHTS assay to identify small molecule that activate the aryl hydrocarbon receptor (AhR) signaling pathway - cell viability counter screen (AID 743086);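 also: HepG2 liver cells carrying the AhR DRE luciferase reporter; series mostly up to about 70 µM; nearly all actives have a fitted effect of over 45% in size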
Summary of the method: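 HepG2-AhR-luc (HG2L7.5c1) cells, 4000/well, were preincubated 5 h at 37C, exposed to compound in qHTS format for 24 hr at 37C, then given CellTiter-Fluor for 30 min; viability was read as fluorescence in the reporter wells.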

[4] = qHTS assay for small molecule agonists of the antioxidant response element (ARE) signaling pathway (AID 743202; active = well fitted activation curve with a large enough effect in the signal ratio in the repeat runs, not every such curve was filed as active; the % refers to the signal ratio; also: potency is read from the fitted curve at half-maximal effect)
Summary of the method: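 Following a 16 h, 37 C exposure of reporter HepG2 cells (ARE-driven beta-lactamase, 2,000 cells/well) to compounds, FRET substrate was applied for 2 h at room temperature and fluorescence intensity recorded.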

[5] = qHTS assay for small molecule activators of the heat shock response signaling pathway - cell viability counter screen (AID 743209); also: nearly all actives have a fitted effect of over 50% in size; also: potency is read from the fitted curve at half-maximal effect
Summary of the method: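 Cytotoxicity counter screen run in the same wells as the heat-shock bla reporter assay: HeLa HSE-bla cells, 5 h compound exposure at 37 C, viability read by CellTiter-Glo luminescence.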

[6] = qHTS assay for small molecule activators of the heat shock response signaling pathway (AID 743210; active = well fitted activation curve with a large enough effect in the signal ratio in the repeat runs, with a control signal flat, not every such curve was filed as active; the % refers to the signal ratio; also: potency is read from the fitted curve at half-maximal effect; as to activation: series mostly up to about 63 µM)
Summary of the method: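 Heat shock element–beta-lactamase HeLa reporter cells; qHTS with compounds for 5 h at 37 C; detection by FRET substrate fluorescence after 2.5 h at RT.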

[7] = qHTS assay to identify small molecule agonists of the peroxisome proliferator-activated receptor delta (PPARd) signaling pathway - cell viability counter screen (AID 743211); also: nearly all actives have a fitted effect of over 55% in size; also: potency is read from the fitted curve at half-maximal effect
Summary of the method: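 PPARd-bla HEK293H cells (3000/well) were pre-incubated 5 h at 37 C, then exposed to compound for 17 h at 37 C. After 2 h with LiveBLAzer substrate, CellTiter-Glo was added to the same wells; luminescence read after 30 min at room temperature.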

[8] = qHTS assay to identify small molecule agonists of the farnesoid-X-receptor (FXR) signaling pathway - cell viability counter screen (AID 743218); also: nearly all actives have a fitted effect of over 45% in size
Summary of the method: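 Viability counter screen in the same wells: CellTiter-Glo luminescence, 30 min room-temperature incubation, measured after the beta-lactamase read. Cells were GeneBLAzer FXR-UAS-bla HEK 293T, compound-treated 16 h at 37C.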

[9] = qHTS assay to identify small molecule antagonists of the farnesoid-X-receptor (FXR) signaling pathway - cell viability counter screen (AID 743221; active = well fitted cell-killing curve with a large enough effect in the repeat runs, not every such curve was filed as active; also: nearly all actives have a fitted effect of over 50% in size)
Summary of the method: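 GeneBLAzer FXR-UAS-bla HEK 293T cells, compound plus chenodeoxycholic acid (50 uM final), 16 h at 37 C. CellTiter-Glo added to the same wells after the beta-lactamase read; luminescence read after 30 min at room temperature as viability.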

[10] = target: Vitamin D3 receptor (Homo sapiens) (UniProt P11473); experiment: qHTS assay to identify small molecule agonists of the vitamin D receptor (VDR) signaling pathway (AID 743222; calls by dose curve)
Vitamin D3 receptor (Homo sapiens), sequence (P11473 whole entry, looked up): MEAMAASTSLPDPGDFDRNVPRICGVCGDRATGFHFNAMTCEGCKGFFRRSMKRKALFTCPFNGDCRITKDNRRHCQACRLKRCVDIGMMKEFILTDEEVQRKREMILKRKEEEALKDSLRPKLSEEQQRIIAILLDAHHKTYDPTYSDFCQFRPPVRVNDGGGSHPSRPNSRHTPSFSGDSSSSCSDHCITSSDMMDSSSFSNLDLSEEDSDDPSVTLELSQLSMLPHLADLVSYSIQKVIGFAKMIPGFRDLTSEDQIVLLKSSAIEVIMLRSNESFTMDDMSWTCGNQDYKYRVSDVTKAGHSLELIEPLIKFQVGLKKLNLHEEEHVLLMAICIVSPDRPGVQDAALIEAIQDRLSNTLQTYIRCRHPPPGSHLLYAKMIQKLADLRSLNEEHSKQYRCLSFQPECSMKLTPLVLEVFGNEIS
Summary of the method: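 Agonist mode, beta-lactamase reporter: fluorescence from LiveBLAzer B/G FRET substrate (2 h, room temperature) read after 16 h compound treatment at 37 C of VDR-bla cells, which were pre-incubated 4 h after seeding.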

[11] = target: Vitamin D3 receptor (Homo sapiens) (UniProt P11473); experiment: qHTS assay to identify small molecule antagonists of the vitamin D receptor (VDR) signaling pathway (AID 743223; active = well fitted inhibition curve with a large enough effect in the signal ratio in the repeat runs, not every such curve was filed as active; the % refers to the signal ratio)
Summary of the method: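 VDR-bla cells were treated with compound plus 3 nM final 1alpha,25-dihydroxyvitamin D3 for 16 h at 37C. Beta-lactamase reporter read by B/G FRET substrate fluorescence after 2 h at room temperature. qHTS format.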

[12] = target: Peroxisome proliferator-activated receptor gamma (Homo sapiens) (UniProt P37231); experiment: qHTS assay to identify small molecule agonists of the peroxisome proliferator-activated receptor gamma (PPARg) signaling pathway (AID 743094; active = well fitted activation curve with a large enough effect in the signal ratio in the repeat runs, not every such curve was filed as active; the % refers to the signal ratio)
Peroxisome proliferator-activated receptor gamma (Homo sapiens), sequence (P37231 whole entry, looked up): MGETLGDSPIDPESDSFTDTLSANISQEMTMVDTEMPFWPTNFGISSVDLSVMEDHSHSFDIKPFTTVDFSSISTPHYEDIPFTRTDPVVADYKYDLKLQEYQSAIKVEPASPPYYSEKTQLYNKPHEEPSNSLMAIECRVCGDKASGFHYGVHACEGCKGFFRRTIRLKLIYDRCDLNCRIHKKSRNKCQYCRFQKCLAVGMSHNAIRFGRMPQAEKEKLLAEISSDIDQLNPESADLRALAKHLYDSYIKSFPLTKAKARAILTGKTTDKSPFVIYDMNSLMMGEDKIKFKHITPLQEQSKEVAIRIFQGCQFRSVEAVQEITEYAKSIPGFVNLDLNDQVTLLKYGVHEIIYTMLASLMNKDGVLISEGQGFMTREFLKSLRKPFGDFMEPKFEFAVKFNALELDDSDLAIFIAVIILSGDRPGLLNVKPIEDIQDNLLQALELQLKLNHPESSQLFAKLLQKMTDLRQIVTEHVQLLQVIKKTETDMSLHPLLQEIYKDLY
Summary of the method: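 Agonist activity was taken from a beta-lactamase reporter (FRET substrate, 1 h at room temperature) in HEK293H cells carrying a PPARg UAS-bla construct. Compounds in DMSO were incubated 17 h at 37C after a 5 h cell pre-incubation.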

[13] = target: Peroxisome proliferator-activated receptor gamma (Homo sapiens) (UniProt P37231); experiment: qHTS assay to identify small molecule antagonists of the peroxisome proliferator-activated receptor gamma (PPARg) signaling pathway (AID 743191; calls by dose curve; also: nearly all actives have a fitted effect of over 30% in size; also: potency is read from the fitted curve at half-maximal effect)
Summary of the method: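 GeneBLAzer PPARg UAS-bla HEK293H cells carrying a UAS-driven beta-lactamase reporter were plated at 3000 cells/well, preincubated 5 h at 37C, then given compound for 17 h at 37C; LiveBLAzer B/G FRET substrate was read after 1 h at room temperature.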

[14] = qHTS assay to identify small molecule antagonists of the peroxisome proliferator-activated receptor gamma (PPARg) signaling pathway - cell viability counter screen (AID 743194); settings: Potency: co-treated with 50 nM rosiglitazone unless noted; also: nearly all actives have a fitted effect of over 55% in size
Summary of the method: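 PPARg-UAS-bla HEK293H cells were plated, rested 5 h at 37 C, then treated with compounds plus rosiglitazone (50 nM final) for 17 h at 37 C; viability was then read by CellTiter-Glo luminescence after 30 min at room temperature.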

[15] = target: Peroxisome proliferator-activated receptor delta (Homo sapiens) (UniProt Q03181); experiment: qHTS assay to identify small molecule agonists of the peroxisome proliferator-activated receptor delta (PPARd) signaling pathway (AID 743212; calls by dose curve; also: potency is read from the fitted curve at half-maximal effect)
Peroxisome proliferator-activated receptor delta (Homo sapiens), sequence (Q03181 whole entry, looked up): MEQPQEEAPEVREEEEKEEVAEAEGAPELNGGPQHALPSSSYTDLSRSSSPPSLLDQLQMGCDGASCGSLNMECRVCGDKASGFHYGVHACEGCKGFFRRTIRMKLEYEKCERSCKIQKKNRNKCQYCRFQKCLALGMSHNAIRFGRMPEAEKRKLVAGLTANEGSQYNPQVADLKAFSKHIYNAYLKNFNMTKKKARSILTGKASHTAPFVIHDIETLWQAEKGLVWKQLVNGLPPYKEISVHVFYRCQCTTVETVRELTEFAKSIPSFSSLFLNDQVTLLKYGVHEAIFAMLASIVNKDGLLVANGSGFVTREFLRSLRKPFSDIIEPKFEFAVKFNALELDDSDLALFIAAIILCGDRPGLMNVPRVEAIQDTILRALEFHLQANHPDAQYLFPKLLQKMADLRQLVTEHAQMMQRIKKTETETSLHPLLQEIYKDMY
Summary of the method: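 Beta-lactamase reporter read by fluorescence (LiveBLAzer B/G FRET, 2 h, room temperature). Test agents, in DMSO, incubated at 37 C with PPARd-bla HEK293H cells.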

[16] = qHTS assay to identify small molecule antagonists of the peroxisome proliferator-activated receptor delta (PPARd) signaling pathway - cell viability counter screen (AID 743213); also: nearly all actives have a fitted effect of over 50% in size
Summary of the method: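 In this counter screen, HEK293H cells carrying a UAS-beta-lactamase reporter are co-treated with test compounds and 300 nM L165041 (final) for 17 h at 37 C; cell viability is quantified by CellTiter-Glo luminescence.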

[17] = target: Peroxisome proliferator-activated receptor delta (Homo sapiens) (UniProt Q03181); experiment: qHTS assay to identify small molecule antagonists of the peroxisome proliferator-activated receptor delta (PPARd) signaling pathway (AID 743215; active = well fitted inhibition curve with a large enough effect in the signal ratio in the repeat runs, not every such curve was filed as active; the % refers to the signal ratio;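 also: cells stimulated with agonist L165041 at 300 nM final during compound exposure; series mostly up to about 62 µM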)
Summary of the method: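 Agonist L165041 (300 nM final) added with compound to PPARd-bla HEK293H UAS-bla reporter cells; 17 h incubation at 37 C. Read-out: LiveBLAzer FRET substrate, 2 h at room temperature, fluorescence intensity.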

[18] = qHTS assay for small molecule agonists of the antioxidant response element (ARE) signaling pathway - cell viability counter screen (AID 743203; calls by dose curve; also: nearly all actives have a fitted effect of over 55% in size; also: potency is read from the fitted curve at half-maximal effect)
Summary of the method: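 Viability counter screen: CellTiter-Glo luminescence, read after 30 min at room temperature, in ARE-bla HepG2 wells. Compound exposure lasted 16 h at 37C/5% CO2, following a 5 h pre-incubation of the cells after plating.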

[19] = target: Bile acid receptor (Homo sapiens) (UniProt Q96RI1); experiment: qHTS assay to identify small molecule antagonists of the farnesoid-X-receptor (FXR) signaling pathway (AID 743217; active = well fitted inhibition curve with a large enough effect in the signal ratio in the repeat runs, not every such curve was filed as active; the % refers to the signal ratio)
Bile acid receptor (Homo sapiens), sequence (Q96RI1 whole entry, looked up): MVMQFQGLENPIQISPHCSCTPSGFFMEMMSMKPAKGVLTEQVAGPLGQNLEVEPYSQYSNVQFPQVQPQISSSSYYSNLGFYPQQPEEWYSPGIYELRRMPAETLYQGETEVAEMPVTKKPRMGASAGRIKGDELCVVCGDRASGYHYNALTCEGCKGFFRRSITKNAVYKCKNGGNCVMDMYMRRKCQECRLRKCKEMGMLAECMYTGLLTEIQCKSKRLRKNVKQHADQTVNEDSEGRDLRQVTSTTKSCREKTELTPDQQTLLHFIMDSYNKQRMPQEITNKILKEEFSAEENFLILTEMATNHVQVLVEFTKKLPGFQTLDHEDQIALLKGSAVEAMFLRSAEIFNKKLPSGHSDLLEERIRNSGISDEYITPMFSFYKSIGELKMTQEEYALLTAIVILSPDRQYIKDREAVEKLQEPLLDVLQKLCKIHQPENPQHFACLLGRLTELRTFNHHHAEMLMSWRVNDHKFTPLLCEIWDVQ
Summary of the method: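 Antagonist mode: chenodeoxycholic acid at 50 uM final stimulates a UAS-driven beta-lactamase reporter in HEK 293T FXR-bla cells during 16 h, 37C compound exposure. Read-out is FRET substrate fluorescence after 2 h at room temperature.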

[20] = target: Bile acid receptor (Homo sapiens) (UniProt Q96RI1); experiment: qHTS assay to identify small molecule agonists of the farnesoid-X-receptor (FXR) signaling pathway (AID 743220; active = well fitted activation curve with a large enough effect in the signal ratio in the repeat runs, not every such curve was filed as active; the % refers to the signal ratio)
Summary of the method: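 FXR-UAS-bla HEK 293T cells carrying a UAS-driven beta-lactamase reporter were plated for 5 h at 37C/5% CO2, then exposed to DMSO-dissolved Tox21 10K compounds for 16 h at 37C. A LiveBLAzer B/G FRET substrate was loaded for 2 h at room temperature before fluorescence reading.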

Measured: Potency

S=C1NCCN1
inactive: [1] | [2] | [3] | [4] | [5] | [6] | [7] | [8] | [9] | [10] | [11]

CCCCCCCCC(=O)NCc1ccc(O)c(OC)c1
not listed: [2] | [18] | [19] | [20]
inactive: all other assays above

c1cc(OCC2CO2)ccc1Cc1ccc(OCC2CO2)cc1 (stereo not given)
active: [4] 61.4 µM and 61.1 µM
inactive: [3] | [18] | [5] | [7] | [19] | [8] | [20] | [9]

O=C(O)C(F)(F)C(F)(F)C(F)(F)C(F)(F)C(F)(F)C(F)(F)C(F)(F)F
active: [4] 27.3 µM and 21.6 µM | [15] 19.4 µM
not listed: [6] | [12] | [13] | [17] | [18] | [19] | [20]
inactive: all other assays above

Oc1c(Cl)c(Cl)c(Cl)c(Cl)c1Cl
inactive: [1] | [3] | [5] | [6] | [7] | [20] | [9] | [10] | [11]
active: [2] 3.37 µM | [13] 3.4 µM

N[C@@H](Cc1ccc(N(CCCl)CCCl)cc1)C(=O)O
not listed: [1] | [10] | [11] | [14]
inactive: all other assays above

C=CCc1ccc2c(c1)OCO2
not listed: [2] | [13] | [14] | [15] | [17] | [19] | [20]
inactive: all other assays above

CCOCN(C(=O)CCl)c1c(C)cccc1CC
inactive: [2] | [3] | [12] | [14] | [16] | [9] | [10] | [11]
active: [18] 14.5 µM and 21.7 µM | [7] 41.2 µM

Nc1ccc(Cl)cc1N
inactive and 6.11 µM (active): [18]
active: [2] 11.3 µM and 13.7 µM
inactive: [1] | [12] | [5] | [7] | [16] | [8] | [9]

COc1ccc(C(CN(C)C)C2(O)CCCCC2)cc1 (stereo not given)
not listed: [2] | [16] | [18] | [19] | [20]
inactive: all other assays above

NNC(=S)NN
active: [6] 1.79 µM and 4.36 µM
not listed: [2] | [7] | [14] | [19] | [20]
inactive: all other assays above

CC(C)N(C(=O)SCC(Cl)=C(Cl)Cl)C(C)C
not listed: [1] | [2] | [8] | [12] | [13] | [18]
inactive: all other assays above

O=C(CCl)c1ccccc1
inactive and 24.5 µM (active): [5]
inactive and 61.1 µM (active): [1]
inactive: [2] | [3] | [7] | [15] | [16] | [17] | [8] | [9] | [10] | [11]

CCC(C)c1ccc(O)cc1 (stereo not given)
inactive: [3] | [14] | [4] | [5] | [6] | [7] | [16] | [19] | [20] | [9]

CCC(=O)O[C@H]1CC[C@H]2[C@@H]3CCC4=CC(=O)CC[C@]4(C)[C@H]3CC[C@]12C
54.9 µM (active) and inactive: [5]
49 µM (active) and inactive: [7]
inactive: [1] | [2] | [3] | [12] | [6] | [15] | [17] | [9]

CCOC(=S)S
inactive: [2] | [3] | [14] | [4] | [18] | [19] | [9]
active: [5] 17.4 µM | [6] 2.24 µM

C=CC(=O)OCCO
not listed: [1] | [2] | [4] | [12] | [13] | [19] | [20]
inactive: all other assays above

C[C@]12CCC(=O)C[C@@H]1CC[C@@H]1[C@@H]2CC[C@]2(C)[C@@H](O)CC[C@@H]12
active: [4] 27 µM
inactive: [1] | [2] | [3] | [14] | [5] | [6] | [7]

C1=Cc2cccc3cccc1c23
not listed: [2] | [4] | [8] | [18] | [19] | [20]
inactive: all other assays above

CCc1cccc(CC)c1N(COC)C(=O)CCl
active: [4] 4.19 µM and 4.86 µM
not listed: [1] | [6] | [8] | [12] | [13] | [14] | [17]
inactive: all other assays above

N#Cc1cc(Br)c(O)c(Br)c1
active: [13] 54.9 µM and 21.1 µM
not listed: [2] | [4] | [8] | [10] | [11] | [14] | [16]
inactive: all other assays above

Nc1ccc(-c2ccccc2)cc1
inactive and 27.3 µM (active): [4]
active: [2] 9.69 µM
not listed: [8] | [12] | [13] | [14] | [16] | [19] | [20]
inactive: all other assays above

CC(C)=CC1C(C(=O)OCc2coc(Cc3ccccc3)c2)C1(C)C (stereo not given)
active: [4] 54.5 µM and 30.6 µM
not listed: [6] | [8] | [12] | [13] | [14] | [16] | [18]
inactive: all other assays above

c1ccc(NNc2ccccc2)cc1
not listed: [1] | [2] | [12] | [13] | [14]
inactive: all other assays above

Nc1ccc(-c2ccc(N)c(N)c2)cc1N
active: [2] 484 nM and 3.06 µM
54.3 µM (active) and inactive: [1]
inactive: [12] | [14] | [5] | [7] | [15] | [19] | [8] | [20] | [9] | [10]

CCC(C)(c1ccc(O)cc1)c1ccc(O)cc1
active: [13] 30.9 µM and 38.9 µM
54.9 µM (active) and inactive: [7]
not listed: [4] | [6] | [10] | [11] | [12] | [15] | [17]
inactive: all other assays above

Source: PubChem BioAssay (Tox21)
